# Screens (PubChem)
# Measles CPE: protection of cells from measles virus; Measles virus-infected cells, CPE protection, absorbance; protection (pct of control), % at 4 µM; hit rate 1.5% among 140,000; in the data active means protection mostly above about 24%, no sharp cut-off; inactive means mostly below about 26%
# CYP2C9 act: activators of human CYP2C9; activation factor at 5 µM; recombinant CYP2C9, luciferin-H conversion, luminescence; stronger effect = higher value; factor 1 = untreated enzyme, 0 = blocked; P11712; AID 1024; hit rate 1.4% among 96,000;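 active means activation factor of 2 or more for CYP2C9 at a 5 µM dose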;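 further: 0 = sulfaphenazole-blocked wells and 1 = vehicle-only wells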
# Target sequence (P11712 whole entry, looked up): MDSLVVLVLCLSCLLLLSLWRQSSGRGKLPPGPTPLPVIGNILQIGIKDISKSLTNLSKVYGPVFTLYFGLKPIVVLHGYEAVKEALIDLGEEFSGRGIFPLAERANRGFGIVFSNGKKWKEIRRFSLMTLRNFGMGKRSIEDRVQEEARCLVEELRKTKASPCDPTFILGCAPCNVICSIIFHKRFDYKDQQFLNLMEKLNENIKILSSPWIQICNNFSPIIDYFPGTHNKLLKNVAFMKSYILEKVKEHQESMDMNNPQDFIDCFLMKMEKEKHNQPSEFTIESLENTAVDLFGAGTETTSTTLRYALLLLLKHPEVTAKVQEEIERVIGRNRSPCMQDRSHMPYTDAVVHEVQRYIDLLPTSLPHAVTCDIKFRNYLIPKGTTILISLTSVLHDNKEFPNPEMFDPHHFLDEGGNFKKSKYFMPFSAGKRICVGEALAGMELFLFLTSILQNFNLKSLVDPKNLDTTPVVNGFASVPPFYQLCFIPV
# CYP2C19 activ: cytochrome P450 2C19 (human) activation; 96,000 tested, under 10 active; P33261; AID 1025; activation factor at 5 µM; recombinant CYP2C19, luciferin-H EGE luminescence; stronger effect = higher value; 0 = fully inhibited enzyme, 1 = untreated enzyme;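 active means activation factor of at least 2 at 5 µM in the primary screen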;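 further: 0 = wells with 2.5 mM tranylcypromine and 1 = vehicle-only wells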
# CYP2C19 inh: blocks human cytochrome P450 2C19 | P33261 | CYP2C19 Supersomes, luciferin-H EGE luminescence, 30 min | inhibition, % at 5 µM | hit rate 21% among 96,000 | AID 778;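 active means CYP2C19 inhibition above a set limit at 5 µM in the primary screen, cut at about 50% in these data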;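 further: plate controls were negative control wells for no effect and 2.5 mM tranylcypromine positive control for full effect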
# CYP2C9 inh: human CYP2C9 inhibition | P11712 | CYP2C9 Supersomes, luciferin-H conversion, luminescence | inhibition, % at 5 µM | hit rate 20% among 96,000 | AID 777;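 active means blocking of liver enzyme CYP2C9 beyond about 50% at 5 µM, limit read from the data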
# Numbers without * were called inactive; · = no result shown. An excerpt weighted towards active compounds, which were near 22% of everything screened.
SMILES,Measles CPE,CYP2C9 act,CYP2C19 activ,CYP2C19 inh,CYP2C9 inh
CN(C)S(=O)(=O)c1ccc(Cl)c(C(=O)OCC(=O)NC(=O)c2cccn2C)c1,14,·,·,·,·
C=CCOc1ccc(CNc2ccc(NC(=O)CCC)cc2)cc1OCC,8,·,·,·,·
CC(C)(C)n1ncc2c(=O)n(CC(=O)N3CCCCCC3)cnc21,25,1.2,1.2,-16,-24
Cc1nc(SCC(=O)NCc2ccc(F)cc2)c2c(=O)n(C)c(=O)n(C)c2n1,5,1,1,-2,-1
COCCNc1nc(SCc2ccccc2)nc2sc3c(c12)CCC3,4,0.6,0.7,28,40
CCC(C)C(=O)Nc1ccc(OC)cc1[N+](=O)[O-] (stereo not drawn),6,·,·,·,·
COC(=O)C(Cc1cnc(Cl)s1)(C(=O)OC)c1ccc(C(F)(F)F)cc1[N+](=O)[O-],5,0.5,0.1,87*,51*
O=C(Nc1cccc2ccccc12)/C(Cl)=C/c1ccccc1,13,3*,1,4,-199
Cc1ccc(C)c(N2CCN(C(=O)CCS(=O)(=O)c3cccc4nonc34)CC2)c1,5,0.3,0.4,62*,73*
CCOc1ccc(N(CC(=O)NC2CCCCCC2)S(=O)(=O)c2c(C)noc2C)cc1,4,0.9,0.9,12,8
C/C(Cl)=C\CNC(C)c1ccccc1 (stereo not drawn),5,0.9,0.5,55*,6
c1ccc(CSc2nnc(-c3cccs3)n2Cc2ccco2)cc1,20,·,·,·,·
Cc1cnc(NC(=O)CSc2ccc(Cl)cc2)s1,6,0.5,0.3,69*,49
Cc1cc(N2C(=O)C3CC=CCC3C2=O)cc(C)c1Br (stereo not drawn),4,·,·,·,·
CN(CCNS(=O)(=O)c1ccc2c(c1)oc(=O)n2C)Cc1ccccc1,5,1.2,0.7,26,-22
COc1cc(/C=N/NC(=O)CSCc2ccc([N+](=O)[O-])cc2)cc(OC)c1OC,11,0.4,0.6,45,57*
CC(C)OC(=O)c1ccc(OC(=O)c2cccnc2)cc1,5,1.7,0.9,7,-65
COc1ccc(/C(C)=N/NC(=O)c2ccc(CSc3cccc4cccnc34)cc2)cc1OC,70*,0.7,0.5,46,29
CC(C)(C)n1nc2c(c1NC(=O)Cc1cccc3ccccc13)CS(=O)C2 (stereo not drawn),32,1,0.9,5,0
COc1ccc(CNC(=O)C2CCCN2S(=O)(=O)c2ccc(C)cc2)cc1 (stereo not drawn),2,0.9,0.2,80*,14
CCOC(=O)c1[nH]c2ccc(OC)cc2c1NC(=S)N1CCN(c2ccccc2)CC1,31*,·,·,·,·
C=CCn1c(CCCNC(=O)C(C)(C)C)nc2ccccc21,3,1,0.9,9,3
Cc1ccc(NC(=O)C(CC(C)C)NC(N)=O)cc1Cl (stereo not drawn),13,·,·,·,·
Cc1ccccc1Cc1c(C)nc2c(C(=O)NCc3ccc4c(c3)OCO4)cnn2c1C,34,0.8,0.9,9,15
C=CCn1c(SCC(=O)c2ccc(NS(=O)(=O)c3ccccc3)cc2)nnc1-c1cccs1,9,0,0.4,58*,97*
SMILES,Measles CPE,CYP2C9 act,CYP2C19 activ,CYP2C19 inh,CYP2C9 inh
CCOc1ccccc1OCC(=O)Nc1ccc(S(=O)(=O)Nc2ncccn2)cc1,18,·,·,·,·
Cc1ccc(C)c(N2CCN(C(=O)Cn3c(=O)[nH]c4ccsc4c3=O)CC2)c1,9,0.5,0.7,35,53*
CCOC(=O)C(C)(C)Sc1nc2c(cnn2-c2ccc(Cl)cc2)c(=O)[nH]1,18,0.2,0.5,46,76*
CCc1ccc(-c2cc(-c3n[nH]c(=S)n3CC)c3ccccc3n2)cc1,4,·,·,·,·
CCC(NC(=S)NCc1ccccc1)C(=O)O (stereo not drawn),0,0.9,0.5,54*,12
CCOCCCn1c(C)nc2c(c1=O)c1nc3ccccc3nc1n2-c1ccc(C)cc1,26,1,1.1,-13,5
COc1ccc(-c2cc(C(=O)N(C)Cc3ccccc3)no2)cc1OC,4,0.5,0.8,21,50*
CCc1nnc(NC(=O)c2ccc(S(=O)(=O)N(CC(C)C)CC(C)C)cc2)o1,13,·,·,·,·
O=C(CSc1nccn1-c1ccccc1)c1ccc(Br)cc1,12,0.8,0.4,61*,17
